# This is one part of a sample in which hits are shown more often than they occur.
# Pf Dd2 growth: qHTS Primary assay for Inhibitors of Plasmodium falciparum Dd2 growth in vitro | Potency, µM (titrated, usually from 28.9 µM), for the others: at the top dose activity, negative = inhibition, actives largely listed as inhibitors | AID 1347417, 2020 | 120,000 tested, 4.3% active | P. falciparum Dd2 growth, SYBR Green, 72 h; active means well fitted inhibition curve with a large enough effect;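 further: plate controls were DMSO vehicle for no effect and reference drug for full effect; nearly all actives have a fitted effect of over 65% in size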
#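 Infected erythrocytes (Dd2, 0.3% parasitemia, 2.5% hematocrit final) are added to compound in RPMI-1640/Albumax II medium, grown 72 h at 37C in low oxygen, then lysed with saponin/Triton-X containing SYBR Green and read by fluorescence.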
# * hit, by the source's call; i = inactive; [ ] = dose if it differs, or a comment. Potency means the concentration at half of the fitted maximal effect.
SMILES,Pf Dd2 growth
O=C(NCc1ccncc1)C1CN(Cc2ccoc2)CC12CCOCC2 (centres undefined),-23%
CC(C)NC(=O)C[C@@H]1C[C@H]2O[C@H](CNC3CCC(F)(F)CC3)[C@@H](O)[C@H]2O1,31%[44.1 µM]
COc1ccc(CNC(=O)c2cc(Nc3ccc(OC)cc3OC)nc3ccccc23)cc1,8%
O=C1NC(=NC2CCCC2)C2(CCCN(Cc3ccccc3)C2)N1c1cccnc1 (centres undefined),-13%
COc1ccc(-c2noc([C@@H](C)NCc3ccccc3)c2C(=O)O)cc1,i
CCCn1cc(CNC(=O)c2ccc(CC3CCCNC3)cc2)cn1 (centres undefined),i
C[C@H](C(=O)N(C)CCC#N)C1CC[C@@]2(C)Cc3sc(NC(=O)C4CC4)nc3[C@@H](C)[C@@H]2[C@H]1O (some centres undefined),-3%
O=C(CCS(=O)(=O)c1cc2c3c(c1)CCN3C(=O)CC2)NCc1ccc(Cl)cc1,16%
CCOc1ccccc1NC(=O)N1CCCCCCN(C)C(=O)[C@H]2CCC[C@H]21,11µM*
O=C(NC1CCCCC1)C1CCc2sc(C(=O)N3CCCC3)cc2C1 (centres undefined),i
CC(=O)N1CCc2c(sc3c2c(=O)n(-c2cc(Cl)ccc2C)c(=O)n3Cc2ccccc2F)C1,10µM*
Cc1nc(C(C)C)sc1C(=O)N1C[C@@H](C)[C@](O)(C2CCC2)C1,0%
CCOc1ccccc1C(=O)Nc1ccc2nc(N(CC)CC)cc(C)c2c1,-7%
Cc1ccc(CNC(=O)CCCN2C(=O)CCn3nc(-c4cccn4C)cc32)cc1,5µM*
O=C1N[C@@H]2CCN(C(=O)c3ccc(C(F)(F)F)cc3)[C@@H]2C(=O)N1c1ccc(Oc2ccccc2)cc1,-23%
Cc1noc(-c2cn(C3CCN(C(=O)C4(c5ccccc5)CC4)CC3)nn2)n1,12%
O=C(Cn1nc2n(c1=O)CCCC2)NCc1ccccc1,10%
Cn1ccc2c(C(=O)NCCc3cnc[nH]3)nc(-c3cccc(C(F)(F)F)c3)cc21,-15%[44.1 µM]
CCCC(=O)N1CC(=O)Nc2ccc(Cl)cc2C1c1ccccc1 (centres undefined),-10%
COc1ccc(S(=O)(=O)N2CCC(c3noc(-c4ccncc4)n3)C2)cc1 (centres undefined),2%[5.79 µM]
COc1ccc(CN2CCC3(C2)C(=O)N(C)c2ccccc23)cc1 (centres undefined),-4%[44.1 µM]
O=C(NCc1ccccc1)C1(CCO)CCN(c2ncccn2)C1 (centres undefined),-1%
COc1cc2c(cc1OC)C(COc1cccc(C(F)(F)F)c1)N(C(=O)c1ccc(S(=O)(=O)N3CCCC3)cc1)CC2 (centres undefined),7.9µM*
CCOC(=O)c1cc(-c2ccccc2)n(CCC(=O)NCc2ccccc2Cl)c1C,i
O=C(NCCCN1CCCc2ccccc21)C1CCCCC(=O)N1Cc1ccccc1 (centres undefined),-24%
SMILES,Pf Dd2 growth
COc1cc(CN2CCC[C@H]2c2nc(-c3ccc(-c4ccncc4)nc3)no2)cc(OC)c1OC,5µM*
COC1CCN(C(=O)Cc2c[nH]c3ncc(-c4cnn(C)c4)cc23)CC1,i
Cc1nn(C)c(C)c1CCNC(=O)CCC[C@@H]1[C@H]2CCCN3CCC[C@@H](CN1Cc1ccccc1)[C@@H]23,i
COc1ccc(CN2CCOc3nc(-c4ccc(O)c(F)c4)ncc3C2=O)cc1,i
Cc1noc(C)c1CCC(=O)N1C[C@@H](CO)[C@H](c2ccccn2)C1,4%
O=C(Cn1nc2c(cc1=O)CCCCC2)NCCn1cnc2ccccc2c1=O,-5%
C#CCN(C)C(=O)C[C@@H]1CCNC[C@@H]1Cc1cc(COc2ccccc2)on1,10µM*
CCO[C@H]1CN(C(=O)Cc2c(C)nn(-c3ccccc3)c2C)C[C@@H]1O,2%
CCNC(=O)C1C(c2cccc(NC(=O)c3ccccc3)c2)OC(=O)N1Cc1ccc(F)cc1 (centres undefined),i
O=C1COCC2(CN1Cc1cccc(OC(F)(F)F)c1)CN(C(=O)C1CCOCC1)C2,-22%
Cc1nnc([C@@H]2CC(F)(F)CN2C(=O)c2ccco2)o1,26%
Cc1ccc(NC(=O)[C@H]2CCC[C@H]2NC(=O)c2cnc(C)cn2)cc1,-23%
COc1ccc(CNC(=O)CCc2nc3cccnc3n2Cc2ccc(OC)cc2)cc1,-4%
O=C1CN(C(=O)Nc2ccccc2Cl)C(c2ccccc2)c2c(sc3c2CCCC3)N1 (centres undefined),10µM*
COCCOC1CN(C2CCN(C(=O)NC(C)C)CC2)C12CCCCC2 (centres undefined),i
CCCn1cc(-c2ccncc2)cc1C(=O)NCc1ccc(C)o1,-1%
